We go through 4 compounds from PubChem BioAssay (EPA / NIEHS).

Test [1] concerns the target Androgen receptor (Homo sapiens) (UniProt P10275). Kind of test: ATG_AR_TRANS: Attagene TRANS-FACTORIAL HepG2 Assay for human Androgen Receptor (AR) (AID 2282973). Particulars: HepG2 Attagene TRANS-FACTORIAL AR reporter transcription. In short, it runs like this:
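Transfected HepG2, 24 h treatment, chimeric NR-Gal4 driving GAL4-UAS reporters. mRNA induction by RT-PCR/capillary electrophoresis fluorescence; DMSO as negative control and baseline.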

Test [2] has as its target Cytochrome P450 2C18 (Homo sapiens) (UniProt P33260). Kind of test: NVS_ADME_hCYP2C18: NovaScreen (NVS) CYP450-related Enzyme Activity (ADME) Assay for human CYP2C18 (AID 2283103; active = hit-call score of the fitted dose curve at least 0.9, where 1 is the maximum; inactive = score below 0.9). In short, it runs like this: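 Cell-free recombinant human CYP2C18 with fluorogenic substrate; fluorescence intensity read 0.5 h after dosing. Single-point screen at 10 uM in duplicate, then concentration-response up to 20 uM; loss of signal fitted against acetonitrile baseline.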

The target in test [3] is rat CYP1A2, Cyp1a2 (gene 24297) (UniProt P04799). Description: NVS_ADME_rCYP1A2: NovaScreen (NVS) CYP450-related Enzyme Activity (ADME) Assay for rat CYP1A2 (AID 2283115). In short, it runs like this:
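Cell-free recombinant rat enzyme with fluorogenic substrate, read by fluorescence intensity 1 hour after dosing. Loss of signal versus acetonitrile negative control; primary screen at 10 uM in duplicate, actives followed in concentration series.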

Test [4] concerns the target Voltage-dependent N-type calcium channel subunit alpha-1B (Rattus norvegicus) (UniProt Q02294). Kind of test: NVS_IC_rCaChN: NovaScreen (NVS) Ion Channel Assay for rat Calcium Channel, Type N (CaChN) (AID 2283317).
For test [5], the target named is bovine Gamma-Aminobutyric Acid Type A Receptor BDZ, alpha 1 site (GABARa1), GABRA1 (gene 780973) (UniProt P08219). Kind of test: NVS_LGIC_bGABARa1: NovaScreen (NVS) Ligand-Gated Ion Channel Assay for bovine Gamma-Aminobutyric Acid Type A Receptor BDZ, alpha 1 site (GABARa1) (AID 2283321). In short, it runs like this:
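Radioligand competition binding on bovine cortical membranes, 0.75 h, filter-based scintillation counting. Primary single concentration 25 uM in duplicate; actives rerun in concentration-response to 50 uM max. Loss of signal fitted versus DMSO.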

Test [6] concerns the target human Acetylcholinesterase (AChE), ACHE (gene 43) (UniProt P22303). Description: NVS_ENZ_hAChE: NovaScreen (NVS) Enzymatic Assay for human Acetylcholinesterase (AChE) (AID 2283129). In a few lines:
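Cell-free colorimetric enzyme-activity assay; compounds read 0.33 hour after dosing, loss of signal vs DMSO baseline. Primary screen in duplicate at 25 uM single concentration, with active compounds retested in concentration series.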

The target in test [7] is human AMP-activated Protein Kinase, alpha 1 (AMPKa1), PRKAA1 (gene 5562) (UniProt Q13131). Kind of test: NVS_ENZ_hAMPKa1: NovaScreen (NVS) Enzymatic Assay for human AMP-activated Protein Kinase, alpha 1 (AMPKa1) (AID 2283130). In short, it runs like this:
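Recombinant human AMPKα1 activity was measured cell-free by fluorescent substrate conversion with electrophoretic mobility-shift separation, 1 h after dosing. Duplicate single-point screening was at 25 uM; actives (≥30% inhibition) were retested in concentration-response up to 50 uM.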

Test [8] concerns the target human Aurora Kinase A - serine/threonine-protein Kinase 6 (AurA), AURKA (gene 6790) (UniProt O14965). Kind of test: NVS_ENZ_hAurA: NovaScreen (NVS) Enzymatic Assay for human Aurora Kinase A - serine/threonine-protein Kinase 6 (AurA) (AID 2283142). In a few lines: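 Cell-free enzymatic assay with human Aurora A, 1 hour after dosing. Fluorescent substrate turnover detected after electrophoretic mobility shift separation of substrate and product. Screened at 25 uM, actives retested in concentration-response up to 50 uM.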

For test [9], the target named is human Epidermal Growth Factor Receptor (EGFR), EGFR (gene 1956) (UniProt P00533). Kind of test: NVS_ENZ_hEGFR: NovaScreen (NVS) Enzymatic Assay for human Epidermal Growth Factor Receptor (EGFR) (AID 2283151). In short, it runs like this:
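Cell-free kinase assay, fluorescence plus electrophoretic mobility shift separating substrate and product, read 1 hour after dosing; loss of signal vs DMSO. Duplicate screen at 25 uM, then concentration-response to 50 uM.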

Test [10] has as its target human NIMA (Never In Mitosis Gene A)-Related Kinase 2 (NEK2), NEK2 (gene 4751) (UniProt P51955). Description: NVS_ENZ_hNEK2: NovaScreen (NVS) Enzymatic Assay for human NIMA (Never In Mitosis Gene A)-Related Kinase 2 (NEK2) (AID 2283188). In a few lines:
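Cell-free NEK2 enzyme activity after 1 h exposure, read by fluorescence with electrophoretic mobility shift separating substrate and product. Primary screen in duplicate at 25 uM; actives then run as concentration series. Loss of signal versus DMSO scored.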

Test [11] addresses human Protein Tyrosine Phosphatase Non-receptor Type 2 (PTPN2), PTPN2 (gene 5771) (UniProt P17706). Description: NVS_ENZ_hPTPN2: NovaScreen (NVS) Enzymatic Assay for human Protein Tyrosine Phosphatase Non-receptor Type 2 (PTPN2) (AID 2283207). In a few lines:
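Cell-free recombinant enzyme with fluorescent substrate, product separated by electrophoretic mobility shift; read 1 h after dosing. Primary screen single concentration (25 uM) in duplicate; actives followed in concentration series; loss of signal versus DMSO.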

Test [12] has as its target rat Monoamine Oxidase, MAO-B, Peripheral (MAOBP), Maob (gene 25750) (UniProt P19643). Kind of test: NVS_ENZ_rMAOBP: NovaScreen (NVS) Enzymatic Assay for rat Monoamine Oxidase, MAO-B, Peripheral (MAOBP) (AID 2283242).
Test [13] deals with human Neonicotinoid receptor (NNR), CHRNA2 (gene 1135) (UniProt Q15822). Description: NVS_LGIC_hNNR_NBungSens: NovaScreen (NVS) Ligand-Gated Ion Channel Assay for human Neonicotinoid receptor (NNR) (AID 2283313). In a few lines:
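Radioligand displacement on human neuroblastoma membranes, 2 h, filter-based scintillation counting. Primary screen in duplicate at 25 uM; chemicals passing threshold (e.g. 30% inhibition) run singleton concentration-response to 50 uM; loss of binding fitted versus DMSO.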

Test [14] concerns the target Norway rat Vesicular Monoamine Transporter (VMAT2), neurotransmitter transporter, Slc18a2 (gene 25549) (UniProt Q01827). Description: NVS_TR_rVMAT2: NovaScreen (NVS) Transporter Assay for Norway rat Vesicular Monoamine Transporter (VMAT2), neurotransmitter transporter (AID 2283376).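 Note: actives lower the bound radioligand signal below the DMSO level.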 In a few lines:
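Rat forebrain tissue preparation used in a cell-free radioligand binding format; displacement read by filter-based scintillation counting 1 hour after dosing. Primary screen in duplicate at 25 uM, actives then run in concentration series; loss of signal versus DMSO baseline.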

Test [15] deals with human Tyrosine Protein Kinase Receptor Tie-2 (Tie2), TEK (gene 7010) (UniProt Q02763). Kind of test: NVS_ENZ_hTie2: NovaScreen (NVS) Enzymatic Assay for human Tyrosine Protein Kinase Receptor Tie-2 (Tie2) (AID 2283225). In short, it runs like this:
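Recombinant human Tie2 kinase activity was read cell-free by fluorescence with electrophoretic mobility shift, 1 hour after dosing. The screen used 25 uM in duplicate, then concentration-response up to 50 uM. Signal loss was scored against DMSO.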

For test [16], the target named is human CYP4F12, CYP4F12 (gene 66002) (UniProt Q9HCS2). Description: NVS_ADME_hCYP4F12: NovaScreen (NVS) CYP450-related Enzyme Activity (ADME) Assay for human CYP4F12 (AID 2283111). In a few lines:
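Cell-free fluorescence assay of recombinant human CYP4F12 activity on a specific substrate, read 0.5 h after dosing. Primary screen in duplicate at 10 uM, then concentration series for actives; loss of signal fitted against acetonitrile negative control.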

Test [17] concerns the target rat CYP2C12, Cyp2c12 (gene 25011) (UniProt P11510). Description: NVS_ADME_rCYP2C12: NovaScreen (NVS) CYP450-related Enzyme Activity (ADME) Assay for rat CYP2C12 (AID 2283119). In short, it runs like this:
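Cell-free recombinant rat CYP2C12 activity read by fluorescence 0.5 h after dosing; loss of signal versus acetonitrile control. Primary screen in duplicate at 10 uM; actives then run in concentration-response format.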

In test [18] the target is rat CYP2D1, Cyp2d1 (gene 266684) (UniProt P10633). Kind of test: NVS_ADME_rCYP2D1: NovaScreen (NVS) CYP450-related Enzyme Activity (ADME) Assay for rat CYP2D1 (AID 2283122). In a few lines:
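Cell-free fluorescence enzyme-activity assay on extracted rat CYP2D1 protein, read 0.75 h after dosing. Primary screen in duplicate at 10 uM; qualifying chemicals then run in concentration-response to 20 uM max, loss-of-signal versus acetonitrile baseline.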

Test [19] concerns the target human Fibroblast Growth Factor Receptor 1 (FGFR1), FGFR1 (gene 2260) (UniProt P11362). Description: NVS_ENZ_hFGFR1: NovaScreen (NVS) Enzymatic Assay for human Fibroblast Growth Factor Receptor 1 (FGFR1) (AID 2283159). In a few lines:
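Cell-free recombinant kinase with fluorescent substrate, product separated by electrophoretic mobility shift; read 1 hour after dosing, loss of signal relative to DMSO. Initial screen in duplicate at 25 uM, actives followed in concentration series.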

In test [20] the target is human Phosphatase and Tensin Homolog (PTEN), PTEN (gene 5728) (UniProt P60484). Kind of test: NVS_ENZ_hPTEN: NovaScreen (NVS) Enzymatic Assay for human Phosphatase and Tensin Homolog (PTEN) (AID 2283203). In short, it runs like this:
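Cell-free recombinant human PTEN with fluorescent substrate; product separated by electrophoretic mobility shift and read by fluorescence 1 h after dosing. Primary screen in duplicate at 25 uM, actives followed in concentration series versus DMSO.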

In test [21] the target is human Protein Tyrosine Phosphatase Receptor Type C (PTPRC), PTPRC (gene 5788) (UniProt P08575). Kind of test: NVS_ENZ_hPTPRC: NovaScreen (NVS) Enzymatic Assay for human Protein Tyrosine Phosphatase Receptor Type C (PTPRC) (AID 2283212). In short, it runs like this:
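Yeast-extracted human PTPRC used in a cell-free colorimetric enzyme activity read-out, 1 h after dosing. Primary screen in duplicate at 25 uM; actives rerun in concentration-response up to 50 uM, DMSO as baseline.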

Test [22] has as its system rat Monoamine Oxidase, MAO-A, Peripheral (MAOAP), gene 29253. Kind of test: NVS_ENZ_rMAOAP: NovaScreen (NVS) Enzymatic Assay for rat Monoamine Oxidase, MAO-A, Peripheral (MAOAP) (AID 2283237). In a few lines: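 Rat liver mitochondrial membranes served as the MAO-A source, with enzyme activity measured by radiometric scintillation counting 1.17 hours after dosing. Loss of signal was fitted against DMSO; primary screen used 25 uM in duplicate, follow-up used concentration series.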

For test [23], the target named is rat Oxytocin Receptor (OXT), Oxtr (gene 25342) (UniProt P70536). Description: NVS_GPCR_rOXT: NovaScreen (NVS) G Protein-Coupled Receptor Assay for rat Oxytocin Receptor (OXT) (AID 2283330). In short, it runs like this: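 Radioligand displacement on rat uterine membranes, 1 h incubation, filter-based scintillation counting. Chemicals were screened in duplicate at 25 uM, and those passing threshold were retested in concentration-response up to 50 uM. Loss of binding was fitted versus DMSO.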

Test [24] is described as follows: ATG_M_32_XSP2: Attagene TRANS-FACTORIAL Multi-Species (XSP2) HepG2 Assay for M19 Transcription Factor (Internal Marker) (AID 2283826). In a few lines:
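Total RNA is taken from compound-treated HepG2 cells after 24 h and reverse-transcribed; reporter cDNA is PCR-amplified, end-labelled with 6-FAM, digested with HpaI for 2h at 37 C and sized by capillary electrophoresis. Activity is fitted in the positive direction against DMSO.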

Several values for one entry are separate records, joined by “and”; a condition that tells them apart may be missing. Equal entries are not always repeated. Inconclusive results are not listed. Activity calls are given as the source filed them. Rule for the calls, unless noted: active = hit-call score of the fitted dose curve at least 0.9, where 1 is the maximum; inconclusive = response in the unintended direction; inactive = score below 0.9.

Androgen receptor (Homo sapiens), sequence (P10275 whole entry, looked up, the tested form may be a part): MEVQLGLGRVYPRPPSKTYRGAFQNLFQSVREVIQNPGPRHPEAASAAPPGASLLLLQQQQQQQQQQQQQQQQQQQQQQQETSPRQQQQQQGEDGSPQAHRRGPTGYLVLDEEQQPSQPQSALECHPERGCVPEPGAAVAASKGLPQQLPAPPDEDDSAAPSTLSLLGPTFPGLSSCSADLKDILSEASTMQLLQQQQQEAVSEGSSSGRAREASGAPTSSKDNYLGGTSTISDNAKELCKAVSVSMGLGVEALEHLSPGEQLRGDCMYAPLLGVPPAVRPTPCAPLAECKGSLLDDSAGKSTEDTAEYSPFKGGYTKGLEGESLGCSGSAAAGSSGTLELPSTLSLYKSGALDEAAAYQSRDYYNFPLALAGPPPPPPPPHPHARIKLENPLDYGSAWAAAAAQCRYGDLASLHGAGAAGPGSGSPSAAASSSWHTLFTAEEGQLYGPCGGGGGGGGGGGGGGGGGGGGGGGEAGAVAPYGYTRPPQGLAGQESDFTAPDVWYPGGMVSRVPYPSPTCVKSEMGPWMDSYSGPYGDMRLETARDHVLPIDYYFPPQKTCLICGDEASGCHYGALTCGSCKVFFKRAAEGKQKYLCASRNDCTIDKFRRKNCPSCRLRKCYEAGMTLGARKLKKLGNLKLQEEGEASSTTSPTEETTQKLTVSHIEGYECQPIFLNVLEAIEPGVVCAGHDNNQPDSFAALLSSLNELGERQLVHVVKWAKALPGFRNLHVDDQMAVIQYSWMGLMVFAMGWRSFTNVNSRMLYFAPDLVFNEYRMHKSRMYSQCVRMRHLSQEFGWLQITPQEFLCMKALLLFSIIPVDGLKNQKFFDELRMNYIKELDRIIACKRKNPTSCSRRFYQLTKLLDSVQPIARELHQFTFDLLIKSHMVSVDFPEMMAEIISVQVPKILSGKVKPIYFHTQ
rat CYP2C12, Cyp2c12 (gene 25011), sequence (P11510 whole entry, looked up): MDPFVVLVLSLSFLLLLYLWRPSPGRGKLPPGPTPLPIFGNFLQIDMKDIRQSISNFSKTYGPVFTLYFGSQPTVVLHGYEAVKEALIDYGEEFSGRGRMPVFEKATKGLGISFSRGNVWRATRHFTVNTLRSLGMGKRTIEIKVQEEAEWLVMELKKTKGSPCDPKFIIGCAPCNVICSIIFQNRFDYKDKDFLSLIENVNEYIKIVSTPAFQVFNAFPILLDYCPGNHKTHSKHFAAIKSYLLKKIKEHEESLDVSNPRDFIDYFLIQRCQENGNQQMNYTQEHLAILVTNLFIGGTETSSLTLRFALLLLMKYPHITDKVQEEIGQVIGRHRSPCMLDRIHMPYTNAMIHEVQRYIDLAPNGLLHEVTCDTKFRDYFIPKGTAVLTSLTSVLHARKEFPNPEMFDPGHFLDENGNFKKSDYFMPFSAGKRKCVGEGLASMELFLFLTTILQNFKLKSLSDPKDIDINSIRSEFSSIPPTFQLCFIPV
bovine Gamma-Aminobutyric Acid Type A Receptor BDZ, alpha 1 site (GABARa1), GABRA1 (gene 780973), sequence (P08219 whole entry, looked up): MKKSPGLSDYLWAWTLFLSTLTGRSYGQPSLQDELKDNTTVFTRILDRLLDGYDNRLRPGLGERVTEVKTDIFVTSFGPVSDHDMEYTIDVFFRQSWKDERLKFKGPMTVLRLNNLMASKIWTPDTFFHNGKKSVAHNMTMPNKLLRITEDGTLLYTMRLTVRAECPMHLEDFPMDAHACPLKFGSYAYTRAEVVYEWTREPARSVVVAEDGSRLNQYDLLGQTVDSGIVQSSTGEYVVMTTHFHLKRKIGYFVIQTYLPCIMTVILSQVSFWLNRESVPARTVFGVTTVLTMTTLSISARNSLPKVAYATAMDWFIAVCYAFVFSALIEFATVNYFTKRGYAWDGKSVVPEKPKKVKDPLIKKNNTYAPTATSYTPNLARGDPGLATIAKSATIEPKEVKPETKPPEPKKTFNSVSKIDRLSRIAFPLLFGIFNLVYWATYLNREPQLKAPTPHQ
Norway rat Vesicular Monoamine Transporter (VMAT2), neurotransmitter transporter, Slc18a2 (gene 25549), sequence (Q01827 whole entry, looked up): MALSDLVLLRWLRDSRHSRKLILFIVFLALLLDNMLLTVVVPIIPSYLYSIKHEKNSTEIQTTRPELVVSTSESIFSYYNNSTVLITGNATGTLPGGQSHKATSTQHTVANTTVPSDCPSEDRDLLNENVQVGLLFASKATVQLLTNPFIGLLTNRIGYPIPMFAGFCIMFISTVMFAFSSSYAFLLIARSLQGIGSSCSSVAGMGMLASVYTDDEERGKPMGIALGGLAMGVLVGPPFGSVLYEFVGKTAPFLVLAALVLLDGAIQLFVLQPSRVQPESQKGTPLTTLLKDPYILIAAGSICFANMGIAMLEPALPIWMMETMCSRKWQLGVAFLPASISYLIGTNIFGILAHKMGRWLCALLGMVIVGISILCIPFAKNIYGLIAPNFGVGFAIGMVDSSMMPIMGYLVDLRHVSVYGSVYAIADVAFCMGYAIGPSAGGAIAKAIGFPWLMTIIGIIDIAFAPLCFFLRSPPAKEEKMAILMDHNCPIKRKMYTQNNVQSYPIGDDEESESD
Cytochrome P450 2C18 (Homo sapiens), sequence (P33260 whole entry, looked up): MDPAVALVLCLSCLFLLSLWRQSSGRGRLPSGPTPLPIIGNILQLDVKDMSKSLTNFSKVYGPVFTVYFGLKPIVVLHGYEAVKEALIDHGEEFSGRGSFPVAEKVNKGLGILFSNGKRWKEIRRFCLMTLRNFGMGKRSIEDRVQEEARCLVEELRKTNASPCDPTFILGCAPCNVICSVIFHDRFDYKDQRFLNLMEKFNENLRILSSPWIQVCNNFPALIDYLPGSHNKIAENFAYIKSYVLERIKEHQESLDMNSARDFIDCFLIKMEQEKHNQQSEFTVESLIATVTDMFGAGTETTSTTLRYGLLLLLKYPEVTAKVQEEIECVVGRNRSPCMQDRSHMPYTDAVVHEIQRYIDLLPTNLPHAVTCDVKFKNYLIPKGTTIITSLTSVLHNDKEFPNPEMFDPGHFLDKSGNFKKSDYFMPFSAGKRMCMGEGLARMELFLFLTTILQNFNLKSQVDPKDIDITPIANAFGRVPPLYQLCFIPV
human Tyrosine Protein Kinase Receptor Tie-2 (Tie2), TEK (gene 7010), sequence (Q02763 whole entry, looked up): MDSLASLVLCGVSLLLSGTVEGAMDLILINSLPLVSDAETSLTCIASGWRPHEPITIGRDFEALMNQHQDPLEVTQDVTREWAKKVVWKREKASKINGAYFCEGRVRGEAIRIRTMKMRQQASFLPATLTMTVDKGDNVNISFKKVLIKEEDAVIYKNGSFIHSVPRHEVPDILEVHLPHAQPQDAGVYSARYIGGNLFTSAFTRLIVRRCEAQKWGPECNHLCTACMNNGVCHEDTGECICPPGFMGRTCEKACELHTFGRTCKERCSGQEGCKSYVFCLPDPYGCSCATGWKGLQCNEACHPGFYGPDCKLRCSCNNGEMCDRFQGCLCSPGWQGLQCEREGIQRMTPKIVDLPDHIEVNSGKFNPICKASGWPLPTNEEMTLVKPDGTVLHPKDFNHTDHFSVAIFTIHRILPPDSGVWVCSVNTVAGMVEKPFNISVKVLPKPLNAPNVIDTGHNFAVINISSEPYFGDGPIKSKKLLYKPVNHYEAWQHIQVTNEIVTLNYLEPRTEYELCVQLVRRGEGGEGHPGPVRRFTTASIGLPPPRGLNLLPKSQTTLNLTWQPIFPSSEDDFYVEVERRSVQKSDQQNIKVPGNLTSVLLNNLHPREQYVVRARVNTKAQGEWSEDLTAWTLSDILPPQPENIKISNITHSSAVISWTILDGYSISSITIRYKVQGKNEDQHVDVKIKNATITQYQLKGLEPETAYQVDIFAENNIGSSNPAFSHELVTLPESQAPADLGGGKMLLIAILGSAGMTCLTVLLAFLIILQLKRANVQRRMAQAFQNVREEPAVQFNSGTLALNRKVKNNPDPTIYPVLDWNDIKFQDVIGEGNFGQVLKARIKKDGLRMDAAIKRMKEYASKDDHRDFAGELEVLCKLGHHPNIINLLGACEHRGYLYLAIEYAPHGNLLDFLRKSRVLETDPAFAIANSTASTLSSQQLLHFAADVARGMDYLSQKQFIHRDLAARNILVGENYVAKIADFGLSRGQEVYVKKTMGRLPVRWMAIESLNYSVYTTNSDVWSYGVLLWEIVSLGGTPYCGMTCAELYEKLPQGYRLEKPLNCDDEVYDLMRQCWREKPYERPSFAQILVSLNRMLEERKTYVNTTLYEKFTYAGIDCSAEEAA
human Fibroblast Growth Factor Receptor 1 (FGFR1), FGFR1 (gene 2260), sequence (P11362 whole entry, looked up): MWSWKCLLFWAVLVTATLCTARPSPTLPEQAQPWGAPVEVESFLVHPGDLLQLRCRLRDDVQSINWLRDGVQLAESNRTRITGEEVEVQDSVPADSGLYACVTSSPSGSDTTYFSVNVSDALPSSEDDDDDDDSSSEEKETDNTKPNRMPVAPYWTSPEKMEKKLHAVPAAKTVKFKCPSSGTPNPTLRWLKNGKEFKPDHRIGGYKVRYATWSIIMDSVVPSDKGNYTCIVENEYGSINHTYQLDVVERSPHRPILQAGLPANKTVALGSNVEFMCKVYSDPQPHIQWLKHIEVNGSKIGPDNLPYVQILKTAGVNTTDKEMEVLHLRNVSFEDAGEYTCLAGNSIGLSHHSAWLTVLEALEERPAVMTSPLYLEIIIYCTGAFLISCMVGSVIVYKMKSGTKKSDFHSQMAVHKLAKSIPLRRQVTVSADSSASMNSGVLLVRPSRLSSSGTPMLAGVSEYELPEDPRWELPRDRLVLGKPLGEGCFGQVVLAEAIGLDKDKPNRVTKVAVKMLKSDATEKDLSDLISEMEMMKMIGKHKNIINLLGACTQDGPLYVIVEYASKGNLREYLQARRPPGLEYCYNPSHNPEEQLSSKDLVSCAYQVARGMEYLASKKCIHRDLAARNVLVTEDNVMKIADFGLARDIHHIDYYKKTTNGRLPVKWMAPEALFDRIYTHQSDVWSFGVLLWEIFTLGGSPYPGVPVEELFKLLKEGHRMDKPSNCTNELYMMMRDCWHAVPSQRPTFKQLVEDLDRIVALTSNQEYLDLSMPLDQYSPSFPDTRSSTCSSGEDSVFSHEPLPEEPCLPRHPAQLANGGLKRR

As to `COC(=O)CSc1cc(N=c2sc(=O)n3n2CCCC3)c(F)cc1Cl`, the result in test [1], in [2], in test [3], in test [4] and in [5] was inactive.

As usually defined, the AC50 is the concentration giving half of the maximal activity seen. Turning to `COc1cc(C(=O)NC2CCN(C)CC2)ccc1Nc1ncc2c(n1)N(C1CCCC1)CC(F)(F)C(=O)N2C`, the compound was classed as inactive in [1], in test [7], in [8], in [10], in test [12] and in [13]. In addition, the AC50 was 23.4 µM (active) in test [6], 12.2 µM (active) in [9], 6.13 µM (active) in test [11] and 3.01 µM (active) in test [14].

Take `C[C@]12CC[C@@H]3c4ccc(O)cc4C[C@@H](CCCCCCCCCS(=O)CCCC(F)(F)C(F)(F)F)[C@H]3[C@@H]1CC[C@@H]2O` (stereo partly drawn): the outcome in [1], in test [6] and in test [15] was inactive.

Take `CC(C)(c1ccc(O)cc1)c1ccc(O)cc1`: the call in test [1], in [9], in test [19], in [20], in [21] and in test [15] was inactive. For the same compound, the compound was classed as inactive in test [22], in [5] and in test [24]. Also, the AC50 is 6.12 µM (active) and 7.43 µM (active) in test [2]; 4.07 µM (active) in test [16]; 7.75 µM (active) and 4.05 µM (active) and 10 µM (active) in [17]; 10 µM (active) in test [18]; 7.41 µM (active) in [23]; 12.5 µM (active) [middle of 4 runs] in test [14].
